Experimental data taken from PubChem BioAssay AID435019 (Southern Research Specialized Biocontainment Screening …, 2010).
Among all 2,300 compounds or so, about 1,200 (52%) were called active. How the calls were made is not given here. The set was probably picked from earlier hits. The list shows a part of the results. Entries with a potency or affinity are not part of this list.

Assay: mammalian cell cytotoxicity, dose response, cytotoxicity control for M. tuberculosis inhibitor project (AID 435019);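 further: 0% = background wells and 100% = vehicle-treated cells; lower values mean fewer viable cells so more cytotoxicity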
Conditions: cytotoxicity counter-screen; series mostly up to 40 µM; viability: at the top concentration

| SMILES | viability |
| --- | --- |
| O=C(c1ccc(CNc2c(N3CCCC3)c(=O)c2=O)cc1)N1CC=C(c2ccccc2)CC1 | 91.6% (inactive) |
| O=c1oc(-c2cccs2)nc2c1cnn2-c1ccccc1 | 97.4% (inactive) |
| Cc1nc2ccc(NC(=O)N(C(C)C)C(C)C)cc2s1 | 93.6% (inactive) |
| CCN1c2ccccc2N(C)C1(C)c1ccccc1 (stereo not drawn) | 94.9% (inactive) |
| COC(=O)CSc1ncnc2c1sc1nc3c(cc12)COC(C)(C)C3 | 82.5% (inactive) |
| Cc1ccc(NC(=O)COC(=O)C(NS(=O)(=O)c2ccc(Cl)cc2)C(C)O)cc1C (stereo not drawn) | 86.8% (inactive) |
| Fc1ccc(N/N=C2/CC(c3ccccc3)Oc3ccccc32)c(F)c1 (stereo not drawn) | 97.5% (inactive) |
| CCCCc1cc(=O)oc2cc(O)ccc12 | 86.2% (inactive) |
| CCCCN1C(=N)N([C@@H](CCC)CN2CCC[C@H]2CN2C(N)=NC[C@@H]2Cc2ccccc2)C[C@H]1Cc1ccccc1 | 92.3% (inactive) |
| O=C(CNC(=O)c1ccc(Cl)cc1)c1ccc(Cl)cc1 | 87.5% (inactive) |
| CCOC(=O)COc1cc(O)c2c(=O)cc(-c3ccccc3)oc2c1 | 102% (inactive) |
| CC(=O)/C=C(\C)Nc1ccccc1O | 84.8% (inactive) |
| N#Cc1nccnc1S(=O)(=O)c1cccs1 | 99.3% (inactive) |
| CCOC(=O)C(=NC1CCS(=O)(=O)C1)NNc1ccc(Br)cc1 (stereo not drawn) | 99.3% (inactive) |
| O=C(C[n+]1ccc(C(=O)c2ccccc2)cc1)Nc1ccc(C(F)(F)F)cc1 | 104% (inactive) |
| C/C(=N\NC(N)=S)c1ccc(Cl)s1 | 88.2% (inactive) |
| O=C(C/C=N\OCc1ccc([N+](=O)[O-])cc1)Nc1ccc(F)cc1F | 96.9% (inactive) |
| O=C(NNc1ccc([N+](=O)[O-])cc1)c1ccco1 | 101% (inactive) |
| CC1=C(C)C(=O)C(CCCCC#CCCCC#CCO)=C(C)C1=O | 84.5% (inactive) |
| CC1CCCCC1NC(=O)c1ccc2c(c1)[nH]c(=O)n2C1CCCC1 (stereo not drawn) | 94.4% (inactive) |
| CCCCOC(=O)CSc1nnc(-c2ccc(Cl)cc2Cl)o1 | 95.3% (inactive) |
| COc1ccc(-c2cc(O)cc(O)c2)cc1 | 84.8% (inactive) |
| COc1ccc(N=Cc2c(O)cc(C)oc2=O)cc1 | 92.7% (inactive) |

| SMILES | viability |
| --- | --- |
| Cn1c(N)c(C(=O)COC(=O)c2ccc([N+](=O)[O-])o2)c(=O)n(C)c1=O | 87.2% (inactive) |
| CSc1cccc(N=C2C(=O)Nc3ccccc32)c1 | 92.1% (inactive) |
| Cc1ccc(Nc2nc(CSc3nnc(-c4cccs4)o3)cs2)cc1 | 86.8% (inactive) |
| Fc1ccc(-c2nnc(CSc3nnc(-c4cccs4)o3)o2)cc1 | 95.8% (inactive) |
| CCCNC(=S)Nc1ccc(Nc2ccccc2)cc1 | 83% (inactive) |
| CCOC(=O)N1CCN(C(=O)CSc2nnc(-c3ccc(Cl)s3)o2)CC1 | 95.8% (inactive) |
| COc1ccc(NC(=O)CN(C)CC(=O)Nc2sc3c(c2C(N)=O)CCC3)cc1 | 90.6% (inactive) |
| CC1(C)CC(=O)C2=C(C1)OC(N)=C([N+](=O)[O-])C2c1ccc(C#N)s1 (stereo not drawn) | 84.6% [at 20 µM] (inactive) |
| Clc1ccc(CSc2ncn[nH]2)cc1 | 88.4% (inactive) |
| Nc1ccc(OCc2ccco2)cc1 | 89.3% (inactive) |
| CCCn1nc(C(=O)NNC(=O)c2ccc(C)c(C)c2)c2ccccc2c1=O | 99.7% (inactive) |
| CCOC(=O)c1ccc(NC(=O)CCc2nc(-c3ccc(Cl)cc3)no2)cc1 | 92.1% (inactive) |
| CCOC(=O)c1ccc(NC(=O)CSc2ccc(-c3cccnc3)nn2)cc1 | 98.3% (inactive) |
| COc1cccc(/C=C/c2nc(C#N)c(NCC(C)C)o2)c1 | 95.4% (inactive) |
| O=C(CCc1c[nH]c2ccccc12)N1CCN(S(=O)(=O)c2ccccc2)CC1 | 87.8% (inactive) |
| CN(C)CCCN(C(=O)c1ccc([N+](=O)[O-])s1)c1nc2cc3c(cc2s1)OCCO3 | 86.4% (inactive) |
| Cc1ccc(-n2nnc3c(=O)oc4ccccc4c32)cc1 | 98.7% (inactive) |
| Oc1cccc(-c2nc3ccccc3s2)c1 | 92.2% (inactive) |
| Cc1nc2sccn2c(=O)c1CCN1CCC(=C(c2ccccc2)c2ccc(F)cc2)CC1 | 89.2% (inactive) |
| Nc1c(C(=O)NC2CCCCC2)nsc1C(=O)OCC(=O)NC1CCCCC1 | 94% (inactive) |
| O=c1[nH]c(=O)n(C2CCCO2)cc1F (stereo not drawn) | 94.6% (inactive) |
| NN/C(=C\[N+](=O)[O-])Nc1ccc(Cl)cc1 | 87.6% (inactive) |
| Cc1ccc(CN2CCN(/N=C/c3ccc(Cl)c([N+](=O)[O-])c3)CC2)cc1 | 82.9% (inactive) |

| SMILES | viability |
| --- | --- |
| CSc1ccc(CNC(=O)C2Cc3cc(S(=O)(=O)N4CCCCC4)ccc3N2C(C)=O)cc1 (stereo not drawn) | 90% (inactive) |
| CC(C)CS(=O)(=O)C1=NN2C(=N)/C(=C\c3ccc(OC(=O)c4ccco4)cc3)C(=O)N=C2S1 | 88.1% (inactive) |
| CCCOC(=O)c1ccc(-c2ccc(C=O)o2)cc1 | 87.9% (inactive) |
| COC(=O)CC(=O)N1CCN(c2ccc(Cl)c(Cl)c2)CC1 | 86.9% (inactive) |
| O/N=C/c1cn(-c2ccc(Cl)cc2)nn1 | 98% (inactive) |
| CSCCOC(=O)COc1ccc(/C=N/NC(=O)c2c(Cl)cnn2C)cc1 | 102% (inactive) |
| O=C1CCC(=O)N1CNc1ccc(Oc2ccccc2)cc1 | 88.9% (inactive) |
| O/N=C/c1ccc2ccccc2c1 | 90.8% (inactive) |
| Nc1cc(C(=O)OCC(=O)NNC(=O)c2cccs2)ccc1Cl | 96.5% (inactive) |
| CCCNc1nc(-c2cc(C(=O)Nc3ccccc3)on2)cc(C(C)C)n1 | 90.3% (inactive) |
| CO/N=C(\Cn1ncc(N2CCCC2)c(Cl)c1=O)c1ccc(Cl)cc1 | 87.1% (inactive) |
| O=C(COc1cc(O)c2c(=O)c3ccccc3oc2c1)OCc1ccccc1 | 101% (inactive) |
| C=CCC1(CC=C)CCCN1C(=O)c1cc(COc2ccc(-n3cncn3)cc2)on1 | 64.9% (inactive) |
| O=[N+]([O-])c1ccc(-c2csc(NN=C3CCCC3)n2)cc1 | 96.1% (inactive) |
| Cn1nc(C(F)(F)F)c2cc(NC(=O)OCC(C)(C)C)sc21 | 90.9% (inactive) |
| CCCCCCN=C1CC(C)(C)CC(=O)/C1=C(/O)CCC | 83.1% (inactive) |
| S=C(NCCc1ccccc1)NN=C1CCCCCC1 | 94.1% (inactive) |
| Cc1occc1-c1nnc(SCC(=O)NCCc2ccccc2)o1 | 91.9% (inactive) |
| O=S(Cc1ccc(Br)cc1)Cc1nnc(SCc2ccc(Cl)cc2)n1-c1ccccc1 (stereo not drawn) | 53.3% (inactive) |
| O=C(COC(=O)c1cccs1)c1ccccc1 | 101% (inactive) |
| COC(OC)c1ccnc(-c2ccc(OC(=O)c3cccs3)cc2)n1 | 92.7% (inactive) |
| CCOC(=O)c1ccc(OC(=O)CCCCCN=C(N)N)cc1 | 94.7% (inactive) |
| CC1(C)CC(=O)c2c(O)cc(OCc3ccc(Br)cc3)cc2O1 | 82.1% (inactive) |

| SMILES | viability |
| --- | --- |
| CCOc1ccc(NC(=O)CCc2nnc3ccc(N4CCC(C)CC4)nn23)cc1 | 89% (inactive) |
| Cc1ccc(C(C)C)c(OCC(=O)OCc2c(C)noc2C)c1 | 95.7% (inactive) |
| Cc1ccccc1Nc1nc(N)nc(COC(=O)c2ccc([N+](=O)[O-])o2)n1 | 91.6% (inactive) |
| Cc1ccc(Nc2nc(N)nc(CN3CCc4ccccc4C3)n2)cc1 | 82.5% (inactive) |
| CCOC(=O)CN(C#N)c1nc(N(C)C)nc(N(C)C)n1 | 98.9% (inactive) |
| CN(C)N=Nc1nc[nH]c1C(N)=O | 99.6% (inactive) |
| CCNc1nc(NCC)n2c(SC(C(=O)Nc3cc(C)ccc3C)c3ccccc3)nnc2n1 (stereo not drawn) | 87.6% (inactive) |
| Cn1cc(/C=C2\C(=O)NC(=O)N(c3ccccc3)C2=O)c2ccccc21 | 95.5% (inactive) |
| CC(C)Cn1c(N2CCN(C(=O)/C=C/c3ccccc3)CC2)nc2ccccc21 | 92.8% (inactive) |
| CC(C)(Oc1ccc(Cl)cc1)C(=O)OCC(=O)N1CCN(c2ccccc2)CC1 | 89.3% (inactive) |
| CCN(CC)C(=O)Oc1ccc2c(=O)c(-c3ccc(OC)cc3)coc2c1 | 81.8% (inactive) |
| CN(C)C(=O)C1C2NC(=S)N(c3ccc(Cl)cc3)C1(C)Oc1ccc(Cl)cc12 (stereo not drawn) | 93.5% (inactive) |
| COc1cc(NC(=O)C/C(C)=N/NC(=O)c2ccccn2)c(OC)cc1Cl | 91.8% (inactive) |
| O=c1oc2cc(O)ccc2c2ccccc12 | 93.3% (inactive) |
| Cc1ccc(-c2ccc(/C=N/c3ncn[nH]3)o2)cc1Cl | 94.2% (inactive) |
| C=C(C)C1CC=C(C)/C(=N/NC(=O)CNc2ccc(OCC)cc2)C1 (stereo not drawn) | 97.4% (inactive) |
| CCCOC(=O)CSc1nc(N2CCOCC2)c2c(c1C#N)CC(C)(C)OC2 | 88.7% (inactive) |
| O=C(c1ccc(C#Cc2ccccc2)o1)N1CCN(c2ccccn2)CC1 | 95.5% (inactive) |
| O=C(Oc1ccc(-c2cn3c(n2)SCC3)cc1)c1ccccc1 | 91.9% (inactive) |
| CC(=Nc1ccc(C)c(C)c1)C1=C(O)CSC1=O | 103% (inactive) |
| Oc1ccccc1C=NC1=NN(c2cccc(C(F)(F)F)c2)CC1 | 94% (inactive) |
| O=C(O)c1ccccc1C(=O)NNc1ccc(Cl)cc1Cl | 102% (inactive) |
| Cc1nn(C(C)(C)C)c(NC(=O)c2ccc(Cl)cc2Cl)c1Br | 98.6% (inactive) |

| SMILES | viability |
| --- | --- |
| O=C(C[n+]1cc(-c2ccc(Cl)cc2)n2c1CCC2)Nc1nc(-c2ccccc2)cs1 | 102% (inactive) |
| COc1ccc(N=c2ssnc2Cl)cc1 | 98.1% (inactive) |
| O=C(CSc1cccc[n+]1[O-])c1cccs1 | 94.3% (inactive) |
| O=C(OCC(=O)N1CCCc2ccccc21)c1ccc(S(=O)(=O)C(F)F)cc1 | 98.4% (inactive) |
| CCN(CC)CCN(C(=O)c1ccc(S(=O)(=O)N2CCCC2)cc1)c1nc2cc(C)cc(C)c2s1 | 82.7% (inactive) |
| COc1cc(C(=O)N/N=C/c2cc([N+](=O)[O-])cs2)cc(OC)c1OC | 57% (inactive) |
| Cc1ccc(CN2CCN(Cc3ccc(-n4cccn4)cc3C)CC2CCO)cc1 (stereo not drawn) | 94.7% (inactive) |
| COc1ccc(N=C/C=C2/C=C(c3ccccc3)OC(C)(C)O2)cc1 | 90.1% (inactive) |
| N#CC(C#N)=C(N)CSc1cccc[n+]1[O-] | 98.7% (inactive) |
| CCOc1ccc(-c2nn3c(-c4ccccc4)nnc3s2)cc1 | 94.3% (inactive) |
| CCOc1ccc(N=C(NC#N)SCC(=O)NC2CC2)cc1 | 96.3% (inactive) |
| CC(C)Oc1ccc(NC(=O)Oc2ccccc2)cc1 | 98.2% (inactive) |
| COc1ccc(Cc2nnc(SCC(=O)N(c3ccccc3)C(C)C)n(N)c2=O)cc1 | 88.1% (inactive) |
| CC(c1nc2ccccc2c(=O)[nH]1)N(C)CCOc1ccc(Cl)cc1 (stereo not drawn) | 94.2% (inactive) |
| CCOC(=O)C1CCN(C(=O)c2ccc3c(c2)NC(=O)/C(=C/c2ccccc2)S3)CC1 | 90% (inactive) |
| CN(C)c1ccc(CNc2nc(-c3ccccc3)nn2S(C)(=O)=O)cc1 | 97.1% (inactive) |
| Nc1ccc(N=Nc2ccccc2)c(N)n1 | 80.2% (inactive) |
| C#CCOC(=O)/C(=C/c1ccc(F)cc1)NC(C)=O | 96.9% (inactive) |
| Cc1ccc(C(=O)C[n+]2cc(-c3ccc(C)cc3)n3c2CCCCC3)cc1 | 87.2% (inactive) |
| COc1ccc(-n2c(-c3ccc(Cl)cc3)c[n+]3c2CCc2ccccc2-3)cc1 | 89.3% (inactive) |
| O=C(CN1CCN(Cc2ccc(Cl)cc2)CC1)N/N=C/C=C/c1ccccc1[N+](=O)[O-] | 90% (inactive) |
